Assay results taken from the supplement of paper PMC10849652.
About 8,800 targets were measured; listed, in parts, are those with a hit and a random draw of the rest. About 0.5% of all pairs of compound and target were hits. A number with no mark means an inactive call.

Tests used:
Assay in all cases: log2 fold change, soluble protein after heating vs DMSO (PISA); higher = thermal stabilisation; K562 lysate, 10 uM; active = over 0.2 and 3.5 SD of the protein, either way, in both replicates (recomputed)
[1] = compound: NCC(=O)Nc1ccc(-n2nc(C(F)(F)F)cc2-c2ccc3c(ccc4ccccc43)c2)cc1
In short: (§1)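 Dounce homogenisation of K562 pellets in PBS pH 7.4 with 1 mM MgCl2 produced a crude extract, used at 1 mg/mL protein. Exposure to 10 μM compound lasted 30 min, and aliquots were then heated for 3 min across 48°C-58°C, pooled and brought to 0.5% NP-40 at 4°C. The supernatant after 21,000xg for 90 min was quantified by TMTpro 16plex LC-MS/MS with channel sums equalised. Duplicate values are given as log-two fold change in thermal stability relative to solvent controls.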

vorinostat = compound: O=C(CCCCCCC(=O)Nc1ccccc1)NO [vorinostat]
In short: as §1

silmitasertib = compound: O=C(O)c1ccc2c(c1)nc(Nc1cccc(Cl)c1)c1ccncc12 [silmitasertib]
In short: as §1

[2] = compound: O=C1NC(=O)C(c2cnc3ccccn23)=C1c1cn2c3c(cc(F)cc13)CN(C(=O)N1CCCCC1)CC2
In short: as §1

entospletinib = compound: c1cn2cc(-c3ccc4cn[nH]c4c3)nc(Nc3ccc(N4CCOCC4)cc3)c2n1 [entospletinib]
In short: as §1

Sequence of UniProt Q9UBK9 (Q9UBK9 whole entry, looked up): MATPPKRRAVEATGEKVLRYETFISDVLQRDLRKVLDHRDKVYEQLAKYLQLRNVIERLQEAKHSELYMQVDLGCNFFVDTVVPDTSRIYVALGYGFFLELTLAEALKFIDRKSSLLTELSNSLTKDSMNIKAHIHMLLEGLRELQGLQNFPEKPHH
Sequence of UniProt Q9Y4E6 (Q9Y4E6 whole entry, looked up): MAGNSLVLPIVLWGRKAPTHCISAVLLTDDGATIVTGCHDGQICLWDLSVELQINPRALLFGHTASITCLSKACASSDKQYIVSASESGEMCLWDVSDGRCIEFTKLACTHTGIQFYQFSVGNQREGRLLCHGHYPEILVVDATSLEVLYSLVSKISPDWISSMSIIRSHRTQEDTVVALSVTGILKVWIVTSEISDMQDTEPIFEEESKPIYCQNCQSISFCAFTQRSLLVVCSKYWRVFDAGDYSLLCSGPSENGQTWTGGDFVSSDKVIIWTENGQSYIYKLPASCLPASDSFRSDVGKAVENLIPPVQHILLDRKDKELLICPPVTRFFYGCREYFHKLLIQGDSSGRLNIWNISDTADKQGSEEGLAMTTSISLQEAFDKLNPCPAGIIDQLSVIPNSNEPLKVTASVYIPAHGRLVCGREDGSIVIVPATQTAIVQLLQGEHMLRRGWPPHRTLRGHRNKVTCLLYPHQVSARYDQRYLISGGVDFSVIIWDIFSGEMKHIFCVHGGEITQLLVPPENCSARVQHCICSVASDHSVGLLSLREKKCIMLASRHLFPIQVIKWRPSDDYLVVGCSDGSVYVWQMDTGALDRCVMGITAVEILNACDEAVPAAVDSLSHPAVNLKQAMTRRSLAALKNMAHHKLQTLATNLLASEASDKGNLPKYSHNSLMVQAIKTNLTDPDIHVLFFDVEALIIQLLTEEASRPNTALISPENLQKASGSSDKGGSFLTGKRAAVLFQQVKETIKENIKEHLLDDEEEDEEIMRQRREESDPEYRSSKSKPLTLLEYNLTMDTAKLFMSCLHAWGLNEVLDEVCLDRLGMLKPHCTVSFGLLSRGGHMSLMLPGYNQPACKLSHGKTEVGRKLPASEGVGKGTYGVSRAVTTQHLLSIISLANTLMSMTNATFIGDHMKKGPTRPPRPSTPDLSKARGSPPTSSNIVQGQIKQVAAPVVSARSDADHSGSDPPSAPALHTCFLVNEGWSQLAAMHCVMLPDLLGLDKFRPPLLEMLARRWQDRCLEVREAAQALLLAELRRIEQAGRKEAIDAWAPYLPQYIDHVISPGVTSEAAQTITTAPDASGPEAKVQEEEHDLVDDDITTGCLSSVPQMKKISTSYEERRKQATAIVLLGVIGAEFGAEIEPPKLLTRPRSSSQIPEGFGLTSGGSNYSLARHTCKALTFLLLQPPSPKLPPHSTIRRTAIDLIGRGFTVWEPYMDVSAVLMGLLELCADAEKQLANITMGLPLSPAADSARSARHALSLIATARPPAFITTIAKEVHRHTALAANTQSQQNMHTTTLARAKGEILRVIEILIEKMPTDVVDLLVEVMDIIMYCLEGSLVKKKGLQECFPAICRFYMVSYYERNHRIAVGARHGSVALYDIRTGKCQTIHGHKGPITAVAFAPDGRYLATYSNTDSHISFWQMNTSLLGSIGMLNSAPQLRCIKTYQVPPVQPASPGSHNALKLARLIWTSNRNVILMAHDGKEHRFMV
Sequence of UniProt Q9H270 (Q9H270 whole entry, looked up): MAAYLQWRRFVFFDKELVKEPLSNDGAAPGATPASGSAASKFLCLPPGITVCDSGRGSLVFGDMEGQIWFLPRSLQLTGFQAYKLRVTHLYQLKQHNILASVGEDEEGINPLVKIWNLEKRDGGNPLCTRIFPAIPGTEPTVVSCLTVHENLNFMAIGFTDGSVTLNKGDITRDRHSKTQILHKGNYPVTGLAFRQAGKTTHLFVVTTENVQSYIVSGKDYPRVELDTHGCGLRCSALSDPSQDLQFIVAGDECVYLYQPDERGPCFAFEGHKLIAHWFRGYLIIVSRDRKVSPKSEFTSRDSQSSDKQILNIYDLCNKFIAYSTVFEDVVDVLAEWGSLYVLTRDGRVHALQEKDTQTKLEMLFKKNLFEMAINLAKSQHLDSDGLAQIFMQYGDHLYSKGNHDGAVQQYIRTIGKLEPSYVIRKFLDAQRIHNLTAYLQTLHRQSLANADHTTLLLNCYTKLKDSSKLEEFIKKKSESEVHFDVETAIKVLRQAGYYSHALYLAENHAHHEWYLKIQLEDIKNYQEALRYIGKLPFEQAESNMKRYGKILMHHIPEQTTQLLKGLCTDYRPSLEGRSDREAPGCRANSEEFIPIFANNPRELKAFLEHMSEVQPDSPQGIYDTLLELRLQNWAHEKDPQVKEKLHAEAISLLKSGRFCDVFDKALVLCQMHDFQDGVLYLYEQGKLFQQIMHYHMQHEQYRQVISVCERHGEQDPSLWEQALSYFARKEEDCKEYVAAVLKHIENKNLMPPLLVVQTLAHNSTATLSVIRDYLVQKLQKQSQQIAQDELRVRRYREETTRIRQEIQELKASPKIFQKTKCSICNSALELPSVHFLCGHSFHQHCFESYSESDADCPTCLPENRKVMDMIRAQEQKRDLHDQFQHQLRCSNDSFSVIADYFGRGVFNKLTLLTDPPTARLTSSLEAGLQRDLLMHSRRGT
Sequence of UniProt O14980 (O14980 whole entry, looked up): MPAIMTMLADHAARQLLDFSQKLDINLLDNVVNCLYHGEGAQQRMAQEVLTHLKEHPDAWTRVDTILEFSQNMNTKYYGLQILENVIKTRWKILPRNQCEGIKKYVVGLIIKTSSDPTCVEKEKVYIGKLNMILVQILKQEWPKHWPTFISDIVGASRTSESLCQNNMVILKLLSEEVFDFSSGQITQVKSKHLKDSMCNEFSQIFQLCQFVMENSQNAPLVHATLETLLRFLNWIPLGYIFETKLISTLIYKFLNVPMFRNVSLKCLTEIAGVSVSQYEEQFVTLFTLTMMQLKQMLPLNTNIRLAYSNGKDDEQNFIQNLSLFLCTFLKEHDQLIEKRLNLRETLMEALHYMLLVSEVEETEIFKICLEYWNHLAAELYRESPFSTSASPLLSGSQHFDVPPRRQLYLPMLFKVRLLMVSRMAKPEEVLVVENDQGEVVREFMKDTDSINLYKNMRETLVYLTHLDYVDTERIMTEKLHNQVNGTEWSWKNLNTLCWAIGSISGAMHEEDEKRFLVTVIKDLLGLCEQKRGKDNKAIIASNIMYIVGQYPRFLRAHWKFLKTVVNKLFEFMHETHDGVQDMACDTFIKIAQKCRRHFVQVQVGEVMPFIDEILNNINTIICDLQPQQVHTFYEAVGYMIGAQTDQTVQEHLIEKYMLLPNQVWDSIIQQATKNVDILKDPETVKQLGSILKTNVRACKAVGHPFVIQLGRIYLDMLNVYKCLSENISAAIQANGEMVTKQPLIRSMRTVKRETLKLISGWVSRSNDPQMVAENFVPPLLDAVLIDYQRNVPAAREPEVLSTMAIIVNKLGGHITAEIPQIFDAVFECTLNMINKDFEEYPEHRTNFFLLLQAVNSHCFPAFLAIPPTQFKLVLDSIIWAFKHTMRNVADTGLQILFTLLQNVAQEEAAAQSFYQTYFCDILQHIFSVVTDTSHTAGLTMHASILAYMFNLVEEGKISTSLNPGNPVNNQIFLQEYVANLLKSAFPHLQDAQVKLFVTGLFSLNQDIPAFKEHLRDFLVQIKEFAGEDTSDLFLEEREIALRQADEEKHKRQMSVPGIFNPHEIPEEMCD
Sequence of UniProt Q96TA2 (Q96TA2 whole entry, looked up): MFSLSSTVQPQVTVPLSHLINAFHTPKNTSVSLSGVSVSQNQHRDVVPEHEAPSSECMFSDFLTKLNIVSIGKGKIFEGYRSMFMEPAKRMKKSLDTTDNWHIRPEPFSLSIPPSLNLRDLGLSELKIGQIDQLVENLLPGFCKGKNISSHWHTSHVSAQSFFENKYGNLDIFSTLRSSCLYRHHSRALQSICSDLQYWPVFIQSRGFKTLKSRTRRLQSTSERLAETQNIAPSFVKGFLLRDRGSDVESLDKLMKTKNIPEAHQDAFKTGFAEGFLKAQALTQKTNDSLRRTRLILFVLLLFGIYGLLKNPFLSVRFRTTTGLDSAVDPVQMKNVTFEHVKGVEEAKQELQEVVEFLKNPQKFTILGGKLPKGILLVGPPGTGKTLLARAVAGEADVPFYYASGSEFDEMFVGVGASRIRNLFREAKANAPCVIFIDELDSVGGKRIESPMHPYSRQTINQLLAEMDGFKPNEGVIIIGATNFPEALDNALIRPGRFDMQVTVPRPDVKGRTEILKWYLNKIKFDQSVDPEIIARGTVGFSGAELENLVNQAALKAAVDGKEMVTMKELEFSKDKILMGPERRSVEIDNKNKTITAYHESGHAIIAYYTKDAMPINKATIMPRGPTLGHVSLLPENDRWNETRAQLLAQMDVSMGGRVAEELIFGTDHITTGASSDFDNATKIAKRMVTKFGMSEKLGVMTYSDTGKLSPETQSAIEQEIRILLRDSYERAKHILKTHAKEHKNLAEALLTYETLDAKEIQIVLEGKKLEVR
Sequence of UniProt Q96AX1 (Q96AX1 whole entry, looked up): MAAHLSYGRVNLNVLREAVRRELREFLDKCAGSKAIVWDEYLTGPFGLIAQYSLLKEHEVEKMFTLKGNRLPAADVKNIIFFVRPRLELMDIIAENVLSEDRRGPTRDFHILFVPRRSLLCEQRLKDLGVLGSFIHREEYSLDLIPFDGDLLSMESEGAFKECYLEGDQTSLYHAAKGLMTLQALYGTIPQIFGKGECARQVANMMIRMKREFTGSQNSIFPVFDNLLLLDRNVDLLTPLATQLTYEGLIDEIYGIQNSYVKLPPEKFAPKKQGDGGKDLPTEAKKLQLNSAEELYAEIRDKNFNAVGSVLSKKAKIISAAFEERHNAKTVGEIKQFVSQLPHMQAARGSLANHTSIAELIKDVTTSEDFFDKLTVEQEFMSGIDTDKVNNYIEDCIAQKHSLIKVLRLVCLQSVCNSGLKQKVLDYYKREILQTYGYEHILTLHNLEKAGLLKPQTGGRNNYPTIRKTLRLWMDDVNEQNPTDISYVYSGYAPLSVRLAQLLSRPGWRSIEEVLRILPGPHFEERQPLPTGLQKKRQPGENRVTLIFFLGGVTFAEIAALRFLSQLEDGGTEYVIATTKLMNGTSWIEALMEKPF

Target | log2 fold change [1] | log2 fold change (vorinostat) | log2 fold change (silmitasertib) | log2 fold change [2] | log2 fold change (entospletinib)
USP10 isoform 2 (UniProt Q14694) | 0.022 | -0.294 (active) | 0 | -0.002 | -0.002
WIPI2 (UniProt Q9Y4P8) | -0.036 | -0.303 (active) | 0.033 | -0.005 | -0.008
ZNF644 (UniProt Q9H582) | -0.007 | 0.222 | -0.092 | 0.016 | -0.022
ZC3H11A (UniProt O75152) | 0.123 | -0.375 (active) | -0.026 | 0.062 | -0.009
UXT isoform 2 (UniProt Q9UBK9) | -0.003 | 0.037 | -0.039 | -0.025 | 0.02
VPS18 (UniProt Q9P253) | -0.016 | -0.386 (active) | 0.04 | 0.015 | -0.006
ZMYM1 (UniProt Q5SVZ6) | -0.014 | -0.202 | 0.042 | -0.004 | 0.021
ZMYND8 isoform 19 (UniProt Q9ULU4) | 0.059 | -0.224 (active) | 0.029 | 0.006 | -0.02
ZNF318 (UniProt Q5VUA4) | 0.064 | -0.332 (active) | -0.045 | -0.059 | -0.024
WDR7 (UniProt Q9Y4E6) | -0.01 | -0.236 (active) | 0.032 | 0.01 | -0.017
ZSWIM8 isoform 4 (UniProt A7E2V4) | 0.079 | -0.07 | 0.081 | 0.071 | -0.018
WDR24 (UniProt Q96S15) | 0.041 | -0.202 | 0.134 | 0.032 | 0.022
XAB2 (UniProt Q9HCS7) | -0.012 | -0.259 (active) | 0.005 | -0.023 | -0.006
ZHX1 (UniProt Q9UKY1) | 0.043 | -0.249 | -0.094 | -0.018 | -0.082
USP48 (UniProt Q86UV5) | -0.054 | -0.528 (active) | 0.07 | 0.034 | -0.102
VPS37B (UniProt Q9H9H4) | 0.029 | -0.349 (active) | 0.045 | -0.035 | -0.058
WDHD1 (UniProt O75717) | -0.011 | -0.259 (active) | 0.02 | -0.018 | 0.016
YLPM1 (UniProt P49750) | 0.013 | -0.126 | -0.011 | 0.017 | -0.004
WDR77 (UniProt Q9BQA1) | -0.052 | -0.067 | 0.041 | -0.01 | 0.006
XPO1 (UniProt O14980) | 0.009 | -0.233 (active) | 0.003 | -0.001 | 0.036
ZNF217 (UniProt O75362) | 0 | -0.301 (active) | 0.047 | -0.054 | -0.061
UNC45A (UniProt Q9H3U1) | -0.005 | -0.588 (active) | 0.011 | 0.008 | 0.01
USP9X (UniProt Q93008) | 0.011 | -0.466 (active) | 0.028 | -0.012 | 0
ZNF593 (UniProt O00488) | -0.029 | 0.191 | -0.001 | 0.044 | 0.027
WDCP (UniProt Q9H6R7) | -0.066 | -0.233 (active) | 0.022 | 0.02 | -0.036
VPS54 (UniProt Q9P1Q0) | 0.112 | -0.055 | -0.001 | 0.002 | 0.007
UQCRC2 (UniProt P22695) | 0.01 | 0.123 | -0.013 | 0.03 | 0.007

Target | log2 fold change [1] | log2 fold change (vorinostat) | log2 fold change (silmitasertib) | log2 fold change [2] | log2 fold change (entospletinib)
ZC2HC1A (UniProt Q96GY0) | 0.104 | -0.066 | 0.054 | -0.008 | -0.005
ZFPM1 (UniProt Q8IX07) | -0.009 | -0.251 (active) | 0 | -0.03 | -0.021
ZC3H13 (UniProt Q5T200) | 0.174 | -0.052 | -0.008 | -0.104 | 0.001
XPNPEP1 isoform 3 (UniProt Q9NQW7) | 0.006 | -0.068 | -0.001 | -0.019 | 0.002
VARS (UniProt P26640) | 0.006 | -0.275 (active) | 0.063 | 0.022 | 0.024
UTP3 (UniProt Q9NQZ2) | 0.307 (active) | 0.143 | 0.022 | -0.039 | 0.02
YEATS4 (UniProt O95619) | 0.042 | 0.057 | -0.029 | -0.046 | -0.037
UNC13D (UniProt Q70J99) | 0.022 | -0.211 (active) | 0.002 | -0.006 | 0.026
VPS13C (UniProt Q709C8) | 0.005 | 0.062 | -0.033 | 0.027 | -0.051
XPO6 (UniProt Q96QU8) | -0.034 | -0.401 (active) | 0.049 | -0.031 | -0.027
YME1L1 (UniProt Q96TA2) | -0.001 | 0.04 | 0.007 | -0.008 | 0.02
UPF3B (UniProt Q9BZI7) | 0.022 | 0.075 | -0.02 | -0.043 | -0.049
VRK1 (UniProt Q99986) | -0.013 | -0.08 | 0.091 | 0.002 | 0.056
USP3 (UniProt Q9Y6I4) | 0.015 | -0.469 (active) | -0.026 | 0.015 | -0.013
ZC3HC1 (UniProt Q86WB0) | 0.021 | -0.368 (active) | -0.034 | -0.03 | 0.01
VPS33A (UniProt Q96AX1) | 0.011 | -0.222 (active) | 0.025 | 0.007 | -0.018
VPS11 (UniProt Q9H270) | 0.023 | -0.509 (active) | -0.009 | 0.011 | -0.006
ZNF609 (UniProt O15014) | 0.184 | -0.309 (active) | 0.041 | -0.013 | -0.026
VAV3 isoform 4 (UniProt Q9UKW4) | 0.128 | -0.358 | 0.148 | -0.115 | 0.295
VHL (UniProt P40337) | 0.015 | -0.289 | -0.038 | -0.011 | -0.001
ZDHHC18 (UniProt Q9NUE0) | -0.064 | -0.162 | 0.163 | 0.009 | 0.034
WRN (UniProt Q14191) | 0.003 | -0.282 (active) | 0.035 | -0.013 | -0.005
VPS35L (UniProt Q7Z3J2) | 0.019 | -0.266 (active) | 0.027 | -0.006 | 0.015
USP48 isoform 8 (UniProt Q86UV5) | 0.014 | -0.474 (active) | 0.009 | -0.022 | 0.021
VAMP2 (UniProt P63027) | 0.071 | 0.016 | -0.008 | 0.132 | -0.054
WDR3 (UniProt Q9UNX4) | -0.031 | -0.255 (active) | 0.044 | 0.01 | -0.001
